# Measured values as given in ChEMBL document CHEMBL4513216, “Probing the Open Global Health Chemical Diversity Library for Multistage-Active Starting Points for Next-Generation Antimalarials” (ACS Infect Dis, 2020).
# Out of some 69,000 compounds screened, about 8,600 (12%) showed an effect of 50% or more. Shown is part of a subset that was picked to be rich in strong results.
# Tested on: Plasmodium berghei
# Assay: Screen against P. berghei liver stage (PbLuc), transformed with Luciferase, at 10uM
# Assay type: functional, HepG2
# Conditions: tested at 10 uM
row,Structure (SMILES),INHIBITION [%]
1,O=C(c1scc2c1OCCO2)N1CCOC(Cc2cccc(F)c2)C1 (stereo not given),-22
2,Cc1nccn1CCC1CCCCN1Cc1ccc(O)cc1Cl (stereo not given),1.37
3,Cc1nn(C)c2c(NCc3ccccn3)ncnc12,42.1
4,CCc1nc2n(n1)CC(NCc1cnc(N(CC)CC)s1)CC2 (stereo not given),30.5
5,O=c1oc(-c2ccc(F)cc2)nn1CC1CCOC1 (stereo not given),62.3
6,Cc1cc(C(=O)NCC2(C(N)=O)CCOCC2)nn1C(C)(C)C,0.705
7,OCc1cccc(OCc2ccon2)c1,36.8
8,CC(C)c1nc(CN2CCCCC2)cs1,47.9
9,COCC1CN(Cc2ccncc2)Cc2nn(CC3CC3)cc21 (stereo not given),29.9
10,COc1cccc(C(=O)N2CCN(Cc3nc(C(C)C)no3)CC2)c1,43.3
11,O=C(c1cc(-c2cccs2)cs1)N1CCSCC1,-61.1
12,O=S(=O)(c1cccnc1)N1C[C@@H]2COC[C@]2(CN2CCOCC2)C1,55.5
13,OC1(CN2CCCC2)CCCN(Cc2cnc(-c3ccccc3)nc2)C1 (stereo not given),45.7
14,C=C(C)CSc1nnc(CCNC(=O)OC(C)(C)C)o1,-0.532
15,CCC(O)(CNCc1ncc[nH]1)c1ccc(Br)cc1 (stereo not given),15.5
16,COc1cc2c(cc1CNC(Cc1cccs1)c1nccs1)OCCO2 (stereo not given),36.9
17,Cc1ccc(CN(Cc2nc3c(cnn3C)c(=O)[nH]2)C2CC2)o1,15.5
18,COc1ccc(CN2CCNC(=O)CC2)cc1SC(F)(F)F,25.3
19,COCCNC(=O)[C@H]1CO[C@H]2CCN(Cc3cccs3)C[C@H]2C1,38.5
20,CCOc1c(CNCCCn2ccnc2)cc(Cl)cc1OC,-9.2
21,O=C(c1ncccn1)N1CCC[C@]2(C[C@@H](Oc3ncccc3F)CO2)C1,-2.17
22,COCCN1CC(=O)N2CC[C@@H](O)C[C@H]2C1=O,10.615
23,Cc1ccc(OCCCNC(=O)Cc2nc3ncccn3n2)cc1,27.7
24,Cn1cnnc1S(=O)(=O)Cc1cc(Cl)c2c(c1)OCCO2,63.8
25,CCn1nc(C)c(C(=O)NCc2csc(C3CC3)n2)c1C,76.3
26,Cc1nc(C)c(C)c(N2CCC(NCCOc3ccccc3)CC2)n1,77.8
27,COCc1noc(CC2CN(c3ncnc4sc(C)c(C)c34)CCO2)n1 (stereo not given),-12.5
28,COc1cc(N2CC[C@@H]3O[C@@H](c4ccncn4)C[C@H]3C2)ncn1,73.2

row,Structure (SMILES),INHIBITION [%]
1,COc1ccc2c(c1)CC(C(=O)N(C)CCCc1cnn(C)c1)CO2 (stereo not given),-1.91
2,COc1ccc(C(C)NCCc2ccc(NC(C)=O)cc2)c(OC)c1 (stereo not given),1.56
3,O=C(c1cccnc1)N1CCc2c(COCC3CC3)cncc2C1,-5.05
4,COCCC(=O)Nc1nccn1Cc1ccc(Br)cc1,23.9
5,CC(=O)N1CCN(C(=O)C(C)OCC(F)(F)F)CC1 (stereo not given),-22.8
6,CN(Cc1ccco1)C(=O)c1cccc(N2CCCC2=O)c1,-27.9
7,Cc1cnn(CCNCC(O)COc2cc(Cl)ccc2Cl)c1 (stereo not given),50.3
8,COc1cc(C(=O)N(C)Cc2nccn2CC(F)(F)F)ccc1C,10.7
9,COc1ccc(C)cc1CN(C)CC(=O)NC1(C)CCS(=O)(=O)C1 (stereo not given),29.7
10,Brc1cc2c(cc1CN1CCC(N3CCCCC3)CC1)OCCO2,77.9
11,COc1ccc2[nH]cc(C(=O)CNc3nccs3)c2c1,12.8
12,Cn1cc(C(=O)O)c(-c2ccc(F)cc2F)n1,18
13,CC(=O)N1C[C@@H](c2ccsc2)[C@@H]2CN(Cc3cccc(Cl)c3)CC[C@@H]21,65.5
14,CCc1ocnc1C(=O)N1CCCC1c1noc(C(C)C)n1 (stereo not given),11.7
15,COC[C@@H]1CCC[C@@]12CN(C(=O)N(C)C)CCO2,28.5
16,CC(C)N(CCS(C)(=O)=O)Cc1csc(-c2ccccc2F)n1,33.2
17,CN1C(=O)CCCC12CCCN(C(=O)c1cc(F)cc(F)c1)C2 (stereo not given),33.4
18,CC1CCN(CC(O)CNc2ccc(Cl)cn2)CC1 (stereo not given),35.6
19,CC(C)c1nc(C2CCCN2CCS(C)(=O)=O)no1 (stereo not given),31.5
20,Cc1cc(C(=O)NS(C)(=O)=O)ccc1I,52
21,CCc1ccc(-c2noc(Cn3nc(C(N)=O)ccc3=O)n2)cc1,-16.3
22,CNc1nc(C2CCCN2)nc2c1CCN(S(=O)(=O)C1CCCCC1)C2 (stereo not given),-44.8
23,Cc1ccc(C(=O)NS(=O)(=O)Cc2ccc(F)cc2)cc1S(C)(=O)=O,41.6
24,Cn1cc(Br)c(C(=O)NCCCn2cc(Br)cn2)n1,-16.3
25,CC(C)C(NC(=O)Cn1nc2c(cc1=O)CCCC2)C(=O)O (stereo not given),-0.621
26,COc1c(C(=O)NCC2CCCO2)nnn1Cc1ccccc1 (stereo not given),-14.7
27,OC1CCN(Cc2cc3c(cc2Br)OCCO3)CC1,28.3
